Test results as given in PubChem BioAssay (NCATS).
Results filed as inconclusive are left out. Calls of active or inactive are those of the source. Calls come from the whole dose curve; as a rule, active = well fitted curve in the direction sought with a large enough effect; inconclusive = small, poorly fitted or top-dose-only effect, or another doubt; inactive = no such curve, though single readings can be large; an effect the other way counts as inactive or inconclusive.

experiment: qHTS assay to identify small molecule inhibitors of chordoma cells - UCH-2 (AID 1259356); conditions: UCH-2 chordoma viability, CellTiter-Glo ATP luminescence, 48 h; series mostly up to 46.1 µM; activity change, negative = inhibition: at the top concentration
% is set by controls: 0 for no effect and ±100 for the full control effect; potency is the fitted concentration of half-maximal effect.

| SMILES | activity change, negative = inhibition | Potency |
| --- | --- | --- |
| CCC1(c2ccccc2)C(=O)NC(=O)N(C)C1=O (stereo unspecified) | 3.38% (inactive) | – |
| CC[C@H]1[C@@H]2C[C@H]3[C@@H]4N(C)c5ccccc5[C@]45C[C@@H](C2[C@H]5O)N3[C@@H]1O (stereo partly specified) | -0.761% [at 20.6 µM] (inactive) | – |
| O=c1[nH]c(=O)n(Cl)c(=O)n1Cl | 10.6% (inactive) | – |
| C[N+]1(C)[C@@H]2CC[C@H]1CC(OC(=O)c1c[nH]c3ccccc13)C2 (stereo partly specified) | 2.37% (inactive) | – |
| CCC1(CC)C(=O)NC(=O)N(C)C1=O | -17.4% (inactive) | – |
| C[N+]1([O-])[C@@H]2CC(OC(=O)[C@H](CO)c3ccccc3)C[C@H]1[C@@H]1O[C@@H]12 (stereo partly specified) | – | inactive |
| O=C1CN(O)C(c2ccccc2)=c2cc(Cl)ccc2=N1 | -3.61% (inactive) | – |
| CCOP(=O)(OCC)O/C(=C/Cl)c1ccc(Cl)cc1Cl | 8.05% (inactive) | – |
| OC[C@@H](O)[C@H]1O[C@@H]2O[C@H](C(Cl)(Cl)Cl)O[C@@H]2[C@H]1O | 6.33% (inactive) | – |
| CO[C@H]1[C@@H](O)C[C@H](O[C@H]2[C@@H](O)C[C@H](O[C@H]3[C@@H](O)C[C@H](O[C@H]4CC[C@@]5(C)[C@H](CC[C@@H]6[C@@H]5C[C@@H](O)[C@]5(C)[C@@H](C7=CC(=O)OC7)CC[C@]65O)C4)O[C@@H]3C)O[C@@H]2C)O[C@@H]1C | – | 0.058 µM (active) |
| CCC(=O)O[C@@](Cc1ccccc1)(c1ccccc1)[C@@H](C)CN(C)C | 0.526% [at 20.6 µM] (inactive) | – |
| C[C@H]1CCC[C@H](O)CCCCCc2cc(O)cc(O)c2C(=O)O1 | 4.87% (inactive) | – |
| CCC1(c2ccccc2)C(=O)NC(=O)NC1=O | 5.33% (inactive) | – |
| F/C(COc1ccc2c(c1)[nH]c1ccccc12)=C1/CN2CCC1CC2 | -16.3% (inactive) | – |
| CC1(C)S[C@@H]2[C@H](N)C(=O)N2[C@H]1C(=O)O | 1.32% [at 20.6 µM] (inactive) | – |
| O=c1[nH]cc(N(CCCl)CCCl)c(=O)[nH]1 | -0.773% (inactive) | – |
| CC(C)Nc1ccc(Nc2ccccc2)cc1 | 18.5% (inactive) | – |
| O=C(CS(=O)C(c1ccccc1)c1ccccc1)NO (stereo unspecified) | 9.2% (inactive) | – |
| COc1ccc2c3c1O[C@H]1[C@@H](O)C=C[C@H]4[C@@H](C2)NCC[C@@]341 | -1.11% (inactive) | – |

| SMILES | activity change, negative = inhibition | Potency |
| --- | --- | --- |
| CCNC(C)Cc1cccc(C(F)(F)F)c1 (stereo unspecified) | 9.11% (inactive) | – |
| CC(C)(O)[C@@H]1[C@H]2OC(=O)[C@@H]1[C@]1(O)C[C@H]3O[C@]34C(=O)O[C@H]2[C@]14C | – | inactive |
| CCCCNCC(O)c1ccc(O)cc1 (stereo unspecified) | 20% (inactive) | – |
| C[N+]1([O-])[C@@H]2CC[C@H]1CC(OC(=O)C(CO)c1ccccc1)C2 (stereo partly specified) | – | inactive |
| NCC[C@H](O)C(=O)N[C@@H]1C[C@H](N)[C@@H](O[C@H]2O[C@H](CN)[C@@H](O)[C@H](O)[C@H]2N)[C@H](O[C@@H]2O[C@H](CO)[C@@H](O)[C@H]2O)[C@H]1O | 2.6% [at 20.6 µM] (inactive) | – |
| ClC1C(Cl)C(Cl)C(Cl)C(Cl)C1Cl (stereo unspecified) | -1.62% (inactive) | – |
| ClCC1CO1 (stereo unspecified) | -1.26% (inactive) | – |
| CC(=O)OCC(=O)[C@H]1CC[C@H]2[C@@H]3CC[C@H]4C[C@H](O)CC[C@]4(C)[C@H]3C(=O)C[C@]12C | 4.93% [at 20.6 µM] (inactive) | – |
| O=C(NCNC(=O)NC1C(=O)NC(=O)N1CO)NC1C(=O)NC(=O)N1CO (stereo unspecified) | -0.275% (inactive) | – |
| S=C=S | -14.4% (inactive) | – |
| COc1cc2c(cc1OC)[C@@]13CCN4CC5=CCO[C@H]6CC(=O)N2[C@H]1[C@H]6[C@H]5C[C@H]43 | 6.74% (inactive) | – |
| [S]=[Sb](=[S])[S][Sb](=[S])=[S] | -11.2% (inactive) | – |
| ClC1=C(Cl)[C@]2(Cl)[C@@H]3[C@H]4C[C@H]([C@@H]5O[C@H]45)[C@@H]3[C@@]1(Cl)C2(Cl)Cl | 2.32% (inactive) | – |
| O=C1CN=C(c2ccccc2)c2cc(Cl)ccc2N1CC1CC1 | -0.756% (inactive) | – |
| O=C(NC(=O)c1c(F)cccc1F)Nc1ccc(Cl)c(Oc2ncc(C(F)(F)F)cc2Cl)c1 | -22.7% (inactive) | – |
| CCCCCCCCOC(=O)c1ccccc1C(=O)OCCCCCCCC | 4.1% (inactive) | – |
| COC([CH2][Hg])CNC(=O)c1ccccc1OCC(=O)O (stereo unspecified) | 9.54% (inactive) | – |
| C[C@H]1CC[C@]2(NC1)O[C@H]1C[C@H]3[C@@H]4CC[C@H]5C[C@@H](O[C@@H]6O[C@H](CO)[C@H](O[C@@H]7O[C@H](CO)[C@@H](O)[C@H](O[C@@H]8OC[C@@H](O)[C@H](O)[C@H]8O)[C@H]7O[C@@H]7O[C@H](CO)[C@@H](O)[C@H](O)[C@H]7O)[C@H](O)[C@H]6O)CC[C@]5(C)[C@H]4CC[C@]3(C)[C@H]1[C@@H]2C | – | 2.06 µM (active) |
| N#CN | 6.65% (inactive) | – |

experiment: P-glycoprotein substrates identified in KB-8-5-11 adenocarcinoma cell line, qHTS therapeutic library screen (AID 1346987); conditions: KB-8-5-11 (P-gp overexpressing) viability, CellTiter-Glo, 72 h; series mostly up to 44.5 µM; activity change, negative = cytotoxicity: at the top concentration; note: nearly all actives have a fitted effect of over 65% in size
Method in brief: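 P-gp-mediated resistance screen: KB-8-5-11 cells treated 72 h with compounds in dose-response. CellTiter-Glo viability.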

| SMILES | activity change, negative = cytotoxicity | Potency |
| --- | --- | --- |
| CCC1(c2ccccc2)C(=O)NC(=O)N(C)C1=O (stereo unspecified) | 2.89% (inactive) | – |
| CC[C@H]1[C@@H]2C[C@H]3[C@@H]4N(C)c5ccccc5[C@]45C[C@@H](C2[C@H]5O)N3[C@@H]1O (stereo partly specified) | -12.7% [at 17.3 µM] (inactive) | – |
| O=c1[nH]c(=O)n(Cl)c(=O)n1Cl | 10.6% (inactive) | – |
| C[N+]1(C)[C@@H]2CC[C@H]1CC(OC(=O)c1c[nH]c3ccccc13)C2 (stereo partly specified) | 4.17% (inactive) | – |
| CCC1(CC)C(=O)NC(=O)N(C)C1=O | -10.1% (inactive) | – |
| C[N+]1([O-])[C@@H]2CC(OC(=O)[C@H](CO)c3ccccc3)C[C@H]1[C@@H]1O[C@@H]12 (stereo partly specified) | – | inactive |
| O=C1CN(O)C(c2ccccc2)=c2cc(Cl)ccc2=N1 | 18.1% (inactive) | – |
| CCOP(=O)(OCC)O/C(=C/Cl)c1ccc(Cl)cc1Cl | – | 10.3 µM (active) |
| OC[C@@H](O)[C@H]1O[C@@H]2O[C@H](C(Cl)(Cl)Cl)O[C@@H]2[C@H]1O | 10.5% (inactive) | – |
| CO[C@H]1[C@@H](O)C[C@H](O[C@H]2[C@@H](O)C[C@H](O[C@H]3[C@@H](O)C[C@H](O[C@H]4CC[C@@]5(C)[C@H](CC[C@@H]6[C@@H]5C[C@@H](O)[C@]5(C)[C@@H](C7=CC(=O)OC7)CC[C@]65O)C4)O[C@@H]3C)O[C@@H]2C)O[C@@H]1C | – | 0.259 µM (active) |
| CCC(=O)O[C@@](Cc1ccccc1)(c1ccccc1)[C@@H](C)CN(C)C | -26.4% [at 17.3 µM] (inactive) | – |
| C[C@H]1CCC[C@H](O)CCCCCc2cc(O)cc(O)c2C(=O)O1 | – | 14.6 µM (active) |
| CCC1(c2ccccc2)C(=O)NC(=O)NC1=O | 5.03% (inactive) | – |
| F/C(COc1ccc2c(c1)[nH]c1ccccc12)=C1/CN2CCC1CC2 | -23.4% (inactive) | – |
| CC1(C)S[C@@H]2[C@H](N)C(=O)N2[C@H]1C(=O)O | -1.5% [at 17.3 µM] (inactive) | – |
| O=c1[nH]cc(N(CCCl)CCCl)c(=O)[nH]1 | -16.5% (inactive) | – |
| CC(C)Nc1ccc(Nc2ccccc2)cc1 | – | 20.6 µM (active) |
| O=C(CS(=O)C(c1ccccc1)c1ccccc1)NO (stereo unspecified) | -11.4% (inactive) | – |
| COc1ccc2c3c1O[C@H]1[C@@H](O)C=C[C@H]4[C@@H](C2)NCC[C@@]341 | – | inactive |

| SMILES | activity change, negative = cytotoxicity | Potency |
| --- | --- | --- |
| CCNC(C)Cc1cccc(C(F)(F)F)c1 (stereo unspecified) | -4.34% (inactive) | – |
| CC(C)(O)[C@@H]1[C@H]2OC(=O)[C@@H]1[C@]1(O)C[C@H]3O[C@]34C(=O)O[C@H]2[C@]14C | – | inactive |
| CCCCNCC(O)c1ccc(O)cc1 (stereo unspecified) | 19.8% (inactive) | – |
| C[N+]1([O-])[C@@H]2CC[C@H]1CC(OC(=O)C(CO)c1ccccc1)C2 (stereo partly specified) | – | inactive |
| NCC[C@H](O)C(=O)N[C@@H]1C[C@H](N)[C@@H](O[C@H]2O[C@H](CN)[C@@H](O)[C@H](O)[C@H]2N)[C@H](O[C@@H]2O[C@H](CO)[C@@H](O)[C@H]2O)[C@H]1O | 12.8% [at 17.3 µM] (inactive) | – |
| ClC1C(Cl)C(Cl)C(Cl)C(Cl)C1Cl (stereo unspecified) | 3.95% (inactive) | – |
| ClCC1CO1 (stereo unspecified) | -1.3% (inactive) | – |
| CC(=O)OCC(=O)[C@H]1CC[C@H]2[C@@H]3CC[C@H]4C[C@H](O)CC[C@]4(C)[C@H]3C(=O)C[C@]12C | 13.7% [at 17.3 µM] (inactive) | – |
| O=C(NCNC(=O)NC1C(=O)NC(=O)N1CO)NC1C(=O)NC(=O)N1CO (stereo unspecified) | 12.7% (inactive) | – |
| S=C=S | -1.09% (inactive) | – |
| COc1cc2c(cc1OC)[C@@]13CCN4CC5=CCO[C@H]6CC(=O)N2[C@H]1[C@H]6[C@H]5C[C@H]43 | – | inactive |
| [S]=[Sb](=[S])[S][Sb](=[S])=[S] | -2.17% (inactive) | – |
| ClC1=C(Cl)[C@]2(Cl)[C@@H]3[C@H]4C[C@H]([C@@H]5O[C@H]45)[C@@H]3[C@@]1(Cl)C2(Cl)Cl | 15.9% (inactive) | – |
| O=C1CN=C(c2ccccc2)c2cc(Cl)ccc2N1CC1CC1 | – | 9.2 µM (active) |
| O=C(NC(=O)c1c(F)cccc1F)Nc1ccc(Cl)c(Oc2ncc(C(F)(F)F)cc2Cl)c1 | -7.73% (inactive) | – |
| CCCCCCCCOC(=O)c1ccccc1C(=O)OCCCCCCCC | -4.95% (inactive) | – |
| COC([CH2][Hg])CNC(=O)c1ccccc1OCC(=O)O (stereo unspecified) | 11.7% (inactive) | – |
| C[C@H]1CC[C@]2(NC1)O[C@H]1C[C@H]3[C@@H]4CC[C@H]5C[C@@H](O[C@@H]6O[C@H](CO)[C@H](O[C@@H]7O[C@H](CO)[C@@H](O)[C@H](O[C@@H]8OC[C@@H](O)[C@H](O)[C@H]8O)[C@H]7O[C@@H]7O[C@H](CO)[C@@H](O)[C@H](O)[C@H]7O)[C@H](O)[C@H]6O)CC[C@]5(C)[C@H]4CC[C@]3(C)[C@H]1[C@@H]2C | – | 20.6 µM (active) |
| N#CN | 10.6% (inactive) | – |
